Measured values from PubChem BioAssay AID1961 (Sanford-Burnham Center for Chemical Genomics, 2009).
“And” between values parts separate entries of the source, which are not always exact repeats. Equal entries are not always repeated. Hit rate of the full screen: of about 290,000 compounds, about 140 (0.048%) were called active.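 The calls were made as follows: active = activation above 40% with more than 50 cells counted in the well; inconclusive = wells holding fewer than 50 cells, flagged as toxic or sparse; inactive = the rest.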 For the sample, actives were picked, then their nearest neighbours and some compounds at random.

Legend:
[1] = selective activators of receptor GPR55 – imaging, U2OS cells, beta-arrestin-GFP redistribution, primary screen (AID 1961); conditions: measured here: cytotoxicity, cells analyzed, at 10 µM;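 also: U2OS osteosarcoma cells stably expressing GPR55 and beta-arrestin-GFP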;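 as to activation: plate controls were DMSO negative control for no effect and LPI positive control for full effect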
[2] = biological target: G-protein coupled receptor 55 (Homo sapiens) (UniProt Q9Y2T6); assay: as above; conditions: at 10 µM, stronger effect = higher value
G-protein coupled receptor 55 (Homo sapiens), sequence (Q9Y2T6 whole entry, looked up): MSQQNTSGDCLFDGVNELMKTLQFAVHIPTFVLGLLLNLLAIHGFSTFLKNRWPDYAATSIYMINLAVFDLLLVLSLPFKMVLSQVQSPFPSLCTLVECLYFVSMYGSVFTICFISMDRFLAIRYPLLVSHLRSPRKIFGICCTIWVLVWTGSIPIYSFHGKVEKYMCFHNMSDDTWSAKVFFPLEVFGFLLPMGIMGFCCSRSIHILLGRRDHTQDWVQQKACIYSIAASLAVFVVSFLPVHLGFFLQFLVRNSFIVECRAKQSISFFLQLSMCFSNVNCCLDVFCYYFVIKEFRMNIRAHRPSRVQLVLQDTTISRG

Compound	cell count [1]	activation [2]
COc1ccc(CNc2nc(-c3cccnc3)nn2S(C)(=O)=O)cc1	258 cells	1.3% (inactive)
CCCOCC(O)COc1ccccc1C(=O)N1CCOCC1 (stereo not drawn)	317 cells	-0.2% (inactive)
CCOC(=O)CCS(=O)(=O)c1nc(-c2ccccc2)cc(C(F)(F)F)n1	310 cells	14.3% (inactive)
Clc1ccc(OCc2cn3ccccc3n2)c2ncccc12	448 cells	-0.1% (inactive)
CCC(=O)Nc1ccc(OC)cc1OC	375 cells	-0.2% (inactive)
CCc1nn(CC(=O)NCCc2ccc(Cl)cc2)c(=O)c2cccn12	343 cells	0% (inactive)
CC1=NNC(=O)/C1=C\c1cn(-c2ccccc2)nc1-c1ccc(F)cc1	406 cells	2.4% (inactive)
COc1ccccc1C(=O)NC(=S)/C=C1/N(C)c2ccccc2C1(C)C	278 cells	91% (active)
Cc1ccc2oc(=O)cc(CN3CCN(Cc4ccccc4)CC3)c2c1	335 cells	0% (inactive)
CC(C)OCCCNC(=O)Cc1ccc(F)cc1	376 cells	-0.2% (inactive)
Cc1nc2ccc(NC(=O)CCC3CCCC3)cc2s1	329 cells	-0.1% (inactive)
Cc1ccc(C)c2nc3sc(C(=O)N4CCCc5ccccc54)c(N)c3cc12	369 cells	0.3% (inactive)
CCOc1ccc2nc(SCC(=O)N3CCCCCC3)c(C#N)cc2c1	334 cells	-0.1% (inactive)
COc1ccc2nc(C)cc(SCC(=O)N/N=C/c3ccco3)c2c1	330 cells	0.2% (inactive)
O=C(NCCN1CCOCC1)c1cc(-c2ccco2)on1	315 cells	-0.1% (inactive)
CCCc1nnc2n1N=C(c1ccc(C)cc1)CS2	336 cells	-0.1% (inactive)
COc1ccccc1P(=O)(c1ccccc1)c1ccc([N+](=O)[O-])cc1 (stereo not drawn)	384 cells	0.2% (inactive)
Cc1nn2c(N3CCCC3)c3c(nc2c1-c1ccccc1)CCC3	363 cells	0% (inactive)
CCC1(C)Cc2c(sc3c2c(=O)n(C)c2nnc(SCCc4ccccc4)n32)CO1 (stereo not drawn)	322 cells	-0.2% (inactive)
Nc1cccnc1Sc1ccc(Cl)cc1	377 cells	0% (inactive)
CN(C)c1ccc(/C=N/NC(=O)C2CC2c2ccccc2)cc1 (stereo not drawn)	339 cells	-0.2% (inactive)

Compound	cell count [1]	activation [2]
COc1ccc(C(=O)NCC(=O)N/N=C/c2cccnc2)cc1OC	322 cells	-0.2% (inactive)
Cc1ccc(C)c(CN2C(=O)c3ccccc3S(=O)(=O)c3ccc(C(=O)N4CCN(C)CC4)cc32)c1	338 cells	-0.2% (inactive)
CC(C)(C)NC(=O)CSc1nncn1NCc1c(Cl)cccc1Cl	294 cells	-0.2% (inactive)
O=C(NCc1ccccc1F)C1CCCN(C(=O)NC2CCCCC2)C1 (stereo not drawn)	299 cells	-0.1% (inactive)
CCn1nc(C)c(CN2CCC(C(=O)Nc3cccc(-c4cccc(Cl)c4)c3)CC2)c1C	372 cells	0% (inactive)
S=C(NCCc1ccccc1)N1CCN(C2CCCCC2)CC1	462 cells	-0.1% (inactive)
COCc1[nH]c(=S)[nH]c(=O)c1C	339 cells	-0.1% (inactive)
Cc1cccc(OCc2n(CC(=O)OC3CC(C)CCC3C(C)C)c3ccccc3[n+]2C)c1 (stereo not drawn)	339 cells	81.2% (active)
Cc1ccccc1NC(=O)NC1CCCCC1C (stereo not drawn)	353 cells	0.4% (inactive)
CCOc1ccccc1C(=O)Oc1ccc2ccc(=O)oc2c1	397 cells	0.9% (inactive)
O=C(Cc1ccccc1)Nc1ccc(NC(=O)c2ccco2)cc1	367 cells	0.2% (inactive)
O=C(O)c1ccc[nH]c1=S	381 cells	0% (inactive)
COc1cc(/C=C/C(=O)Oc2coc(CSc3ncccn3)cc2=O)cc(OC)c1OC	281 cells	-0.2% (inactive)
COc1cccc(-c2nnc3n2N=C(c2cc(OC)ccc2OC)CS3)c1	449 cells	-0.1% (inactive)
Cc1cc(=O)[nH]c(SCC(=O)N2CCCCCC2)n1	340 cells	0% (inactive)
N#Cc1ccccc1NC(=O)CC1CCCCC1	377 cells	-0.1% (inactive)
CCOc1cccc(-c2nnc3n2N=C(c2cc(OC)ccc2OC)CS3)c1	276 cells	100% (active)
CCc1nnc2n1N=C(c1ccc(Cl)cc1Cl)CS2	325 cells	-0.1% (inactive)
Cc1cccc2cc3c(N)c(C(=O)N4CCc5ccccc54)sc3nc12	347 cells	44.1% (active)
O=C(COC(=O)/C=C/c1cccc(Cl)c1)NCCc1ccc(Cl)cc1Cl	315 cells	0% (inactive)
CCCN1C(=O)/C(=C/c2c(NCCCOCC)nc3c(C)cccn3c2=O)SC1=S	462 cells	5.7% (inactive)

Compound	cell count [1]	activation [2]
Cn1c(=O)c(C(=O)COC(=O)c2cc(-c3ccco3)nc3ccccc23)c(N)n(CC2CC2)c1=O	375 cells	59.6% (active)
Cc1nn(C)c(C)c1CNC(=O)c1cc2n(n1)C(C(F)(F)F)CC(c1cccs1)N2 (stereo not drawn)	389 cells	0.1% (inactive)
COc1cccc(CNC(=O)c2cccc(S(=O)(=O)N3CCN(C)CC3)c2)c1	306 cells	0% (inactive)
O=C(O)c1ccc(NC(=O)c2ccc3c(c2)C(=O)N(c2ccccc2)C3=O)cc1	374 cells	-0.1% (inactive)
CC(C)Cn1c(N)c(C(=O)COC(=O)c2cc(-c3ccco3)nc3ccccc23)c(=O)n(C)c1=O	285 cells	-0.1% (inactive)
c1ccc(-c2noc(CN3CCOCC3)n2)cc1	407 cells	0.2% (inactive)
COc1cccc(-n2c(SCC(=O)Nc3cc(C)on3)nc3ccccc3c2=O)c1	336 cells	0.5% (inactive)
N#Cc1c2n(c(=S)n(-c3ccc(F)cc3)c1=O)CCCCC2	250 cells	-0.3% (inactive)
CCOc1ccc(OCCOCCN2CCOCC2)cc1	322 cells	-0.1% (inactive)
COCc1cc(C)nc(N)c1C#N	359 cells	0.1% (inactive)
Cc1ccc(SC[C@H](CC(C)C)N2CCN(CCc3ccccc3)CCC2=O)cc1	305 cells	193% (active)
O=C(CNC(=O)c1ccc(N2C(=O)c3ccccc3C2=O)cc1)OCC(=O)c1cccc2ccccc12	341 cells	0% (inactive)
CC(C)(C)C1=CC(=O)C(=O)C(C(C)(C)C)=C1	346 cells	138% (active)
CCOC(=O)CS(=O)(=O)c1nc(-c2ccccc2)cc(C(F)(F)F)n1	302 cells	49.8% (active)
CN(C)c1ccc(C(=O)/C=C/c2ccccc2)cc1	254 cells	-0.3% (inactive)
c1ccc(-c2cnn3nnnc3n2)cc1	327 cells	0.2% (inactive)
Fc1cccc(NCCc2c[nH]c3ccccc23)n1	334 cells	-0.2% (inactive)
Nc1cc(-c2ccccc2)n2c(n1)nc1ccccc12	331 cells	0.3% (inactive)
CN(C)c1ccc(/C=C/C(=O)c2ccccc2O)cc1	238 cells	0.1% (inactive)
Cn1c(=O)c(=O)n(C)c2cc(S(=O)(=O)N3CCN(c4ccccc4F)CC3)ccc21	328 cells	-0.1% (inactive)
O=C(O)c1cccc(CSc2ncn[nH]2)c1	346 cells	0.4% (inactive)

Compound	cell count [1]	activation [2]
O=C(Cn1nc(-c2ccco2)ccc1=O)Nc1cc(C(F)(F)F)ccc1Cl	369 cells	-0.1% (inactive)
O=C(OCc1cc(=O)n2c(n1)sc1ccccc12)c1ccc2c(=O)n3c(nc2c1)CCC3	323 cells	-0.1% (inactive)
COc1cc(C2CC(c3ccccc3)=NN2c2ccccc2)ccc1OCC(=O)O (stereo not drawn)	329 cells	0.9% (inactive)
O=C1c2ccccc2C(=O)N1Cc1cccnc1	406 cells	-0.2% (inactive)
CC(=O)Nc1cccc(/C(C)=N/NC(=O)c2cccs2)c1	330 cells	-0.4% (inactive)
COc1cc2c3nnc(-c4ccc(F)cc4)c-3cn(Cc3ccccc3F)c2cc1OC	274 cells	76.7% (active)
CC1CCC(C(C)C)C(OC(=O)Cn2c(-c3ccccc3)[n+](C)c3ccccc32)C1 (stereo not drawn)	252 cells and 322 cells	-0.3% (inactive)
CCCc1nnc2n1N=C(c1ccc(-c3cc(Cl)ccc3Cl)o1)CS2	356 cells	142% (active)
COc1ccc(S(=O)(=O)NCCSC(C)(C)C)cc1Cl	346 cells	-0.1% (inactive)
Cc1ccc(N(CC(=O)NC2CCCC2)C(=O)Cn2nnc(-c3ccccc3F)n2)cc1	388 cells	0% (inactive)
CCOC(=O)CS(=O)(=O)c1nc(-c2ccc(F)cc2)cc(C(F)(F)F)n1	353 cells	16.3% (inactive)
CCOC(=O)c1[nH]c2ccc(C(=O)OC)cc2c1C(=O)OCC	400 cells	-0.3% (inactive)
COc1ccccc1Cc1noc(COc2cccc(C)c2C)n1	384 cells	-0.1% (inactive)
O=C(CC1CCCCC1)Nc1ccccc1-c1ccccc1	361 cells	-0.4% (inactive)
CSc1ccccc1OCc1cc(C(=O)N2CCc3sccc3C2)no1	327 cells	-0.2% (inactive)
CCOc1ccc2nc(Cl)sc2c1	247 cells	-0.1% (inactive)
CC1CCC(C(C)C)C(OC(=O)Cn2c(-c3ccc(Br)cc3)[n+](C)c3ccccc32)C1 (stereo not drawn)	411 cells and 208 cells	103% (active) and 106% (active)
CCN1CCCC1CNCc1cc(OC)c(OC)c(OC)c1 (stereo not drawn)	313 cells	-0.1% (inactive)
COc1ccc(NC(=O)Cn2c(CCC(=O)O)ccc2-c2ccccc2)cc1	413 cells	0.2% (inactive)
CCOC(=O)c1c(CN2CCN(CCO)CC2)n(-c2ccccc2)c2cc(Br)c(O)cc12	355 cells	0.3% (inactive)
Cc1ccccc1OCc1n(CC(=O)OC2CC(C)CCC2C(C)C)c2ccccc2[n+]1C (stereo not drawn)	276 cells and 236 cells	68% (active)
